The source of these data is PubChem BioAssay.

The structures appear in SMILES notation. Values without a mark were called inactive. Active and inactive are the calls of the source.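 How the source made its calls: active means inhibition of the reporter signal at or above 50%; inactive means inhibition below 50%.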

A short description of this test: TLR3 IRF3 reporter activation blockers – cell-based, poly I:C stimulus, luciferase, 10K MLSCN set, primary screen (AID 602277). The note with it: HEK293-TLR3 RL24 IRF3 luciferase reporter, at 10 µM, stronger effect = higher value.
With `O=C(CCn1c(=O)c2ccccc2n(CC(=O)NCCC2=CCCCC2)c1=O)NCc1ccco1`, the inhibition was 10.3%.

For `CCOC(=O)N1CCC(n2c(SCC(=O)NCc3ccco3)nc3ccsc3c2=O)CC1`, the inhibition is 23.6%.

For the compound `CCOC(=O)N1CCC(NC(=O)c2ccc3c(c2)N(CC)CCS3)CC1`, the inhibition was 34.1%.

Regarding `CC(=O)NC1(C(F)(F)F)NC(=O)N(CC(C)C)C1=O` (stereo not given), the inhibition was 14%.

As for `COc1ccc(CCn2c(-c3ccco3)nc3ccccc3c2=O)cc1OC`, the inhibition is -5.38%.

For `CCCC(=O)Nc1cc(-c2nnc(OC)c3ccccc23)ccc1N1CCOCC1`, the inhibition is 27.2%.

As to `O=c1oc2ccccc2c(O)c1CN1CCCCC1`, the inhibition was 8.62%.

In the case of `Nc1nc(N2CCN(C/C=C/c3ccccc3)CC2)nc2ccccc12`, the inhibition is 7.48%.

Take `Cc1ccc(-c2cn3cccnc3n2)cc1NC(=O)c1ccc(Br)o1`: the inhibition is -53%.

As for `O=c1[nH]c(Nc2ccccc2)cc2ccccc12`, the inhibition is 7.53%.

For the compound `Fc1ccc(-c2nnc(CN3CCN(c4ncc(C(F)(F)F)cc4Cl)CC3)o2)cc1`, the inhibition was -7.66%.

As to `COc1cc(N=c2ssnc2Cl)cc(OC)c1`, the inhibition is 8.97%.

With `COc1ccc(-c2c(=O)n(OCc3ccccn3)c3ccccc3[n+]2[O-])cc1OC`, the inhibition was -16.8%.

With `Cc1sc2nc(SCC(=O)N3CCN(CCO)CC3)n(-c3ccccc3)c(=O)c2c1C`, the inhibition was 31%.

With `CC(=O)Nc1cccc(NC(=O)C2CCCN2C(=O)Nc2ccc(C)cc2)c1` (stereo not given), the inhibition is 20.3%.

As to `Cc1ccc(C)n1-n1c(C)nc2sc(-c3ccccc3)cc2c1=O`, the inhibition is -272%.

`O=C1c2ccccc2-c2ccc(C(=O)N3CCOCC3)cc21`: the inhibition is -1.97%.

As to `O=C1NC(c2ccccc2)(C(F)(F)F)SC2=CCCCCN12` (stereo not given), the inhibition was 7.38%.

Turning to `CC1CCCCN1CCNC(=O)C1CCN(S(=O)(=O)c2cccc3cccnc23)CC1` (stereo not given), the inhibition is 39.6%.

As for `Cc1ccc(-c2nnc3c4ccccc4c(C)nn23)cc1S(=O)(=O)N1CCN(C)CC1`, the inhibition is 30.7%.

For `O=S(=O)(c1ccc2c(c1)OCCO2)N1CCC(n2nnc3cc(F)ccc32)CC1`, the inhibition was 17.7%.

For the compound `O=C(c1ccco1)N1CCN(S(=O)(=O)c2ccc(C3CCCCC3)cc2)CC1`, the inhibition was -28.6%.

Regarding `CC(=O)c1ccc(NC(=O)CSc2nnc(-c3ccoc3C)n2Cc2ccccc2)cc1`, the inhibition was -12%.

For `Cc1cc(NC(=O)CSc2nnc(COc3cccc(C)c3C)n2Cc2ccco2)no1`, the inhibition was 11.9%.

With `COc1cccc(NC(=O)C2CCN(c3ncccn3)CC2)c1`, the inhibition was -6.34%.

Turning to `CC1(C)CN=C(N2CCN(c3ncnc4sc5c(c34)CCCC5)CC2)S1`, the inhibition is 5.35%.

Regarding `CCOCCn1c(CN2CCN(c3cccc(Cl)c3)CC2)nc2c1c(=O)n(C)c(=O)n2C`, the inhibition was 22.6%.

In the case of `Clc1ccc(OCCCn2cncn2)cc1Cl`, the inhibition is -19.6%.

In the case of `CN(CC(=O)Nc1ccc(F)c(Cl)c1)S(=O)(=O)c1cccc2nsnc12`, the inhibition is 98.7% (active).

For the compound `O=C(NCc1nc2ccccc2[nH]1)c1ccco1`, the inhibition is -21.9%.

On to `O=C(Cc1cccs1)Nc1ccccc1NC(=O)Cc1cccs1`, for which the inhibition is 34.9%.

For the compound `COc1ccc(-c2nnc(SCC(=O)N3CCCCC3)o2)cc1OC`, the inhibition is 15.9%.

Take `CCOC(=O)c1cc2c(=O)n3ccccc3nc2n(CCCOC)c1=NC(=O)C(C)(C)C`: the inhibition is 16.3%.

Regarding `Cc1onc(-c2ccccc2Cl)c1C(=O)Nc1cnn(Cc2ccccc2)c1`, the inhibition was 32.6%.

As to `CC1Cc2ccccc2N1C(=O)c1cccnc1` (stereo not given), the inhibition was 25.5%.

Turning to `CS(=O)(=O)Nc1ccccc1C(=O)O`, the inhibition was 33%.

For the compound `O=C1CN(C(=O)COC(=O)C23CC4CC(CC(O)(C4)C2)C3)c2ccccc2N1`, the inhibition is 27.8%.

In the case of `O=C(Nc1ccc(F)cc1)NC1CCN(Cc2nnnn2Cc2ccco2)CC1`, the inhibition is 0.354%.

Consider `CCC(=O)c1ccc(OC(=O)c2ccc(Br)o2)cc1`, for which the inhibition was 9.67%.

Take `Cc1ccc(NC(=O)CCC(=O)OCC(F)(F)C(F)F)cc1`: the inhibition was 35.3%.
